Records with an inconclusive call do not appear. The source holds several records for some structures; these can differ, active in one and inactive in another. Active and inactive are the calls of the source. The calls were made as follows, unless noted: active = hit-call score of the fitted dose curve at least 0.9, where 1 is the maximum; inconclusive = response in the unintended direction; inactive = score below 0.9.
Key:
[1] = TOX21_p53_BLA_p2_viability: Viability Assessment in the Tox21 HCT-116 p53 Agonism Beta-lactamase Assay, Phase 2 (AID 2283591);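 also: compound exposure lasted 16 h at 37 °C; actives lower the ATP signal meaning cytotoxicity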
How it was run: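 HCT-116 p53-bla cells (4000/well) rested 5 h at 37C, then received compounds in DMSO (217-fold dilution) for 16 h at 37C, 5% CO2. After the CCF4 read, CellTiter-Glo was added; ATP luminescence was read after 30 min at room temperature.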

[2] = molecular target: Cellular tumor antigen p53 (Homo sapiens) (UniProt P04637); assay: TOX21_p53_BLA_p2_ratio: Tox21 HCT-116 p53 Agonism Beta-lactamase Assay, Ratio, Phase 2 (AID 2283592)
How it was run: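 In this cell-based reporter format, HCT116 cells were dosed with chemicals delivered from DMSO by 217-fold dilution and incubated 16 h at 37C. Emission at 460 and 530 nm after 2 h CCF4-AM loading provided the ratio, fitted upward versus DMSO.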

[3] = TOX21_p53_BLA_p3_viability: Viability Assessment in the Tox21 HCT-116 p53 Agonism Beta-lactamase Assay, Phase 3 (AID 2283593);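 also: cells exposed to compound for 16 h before reading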
How it was run: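 HCT-116 cells (4000/well) rested 5 h at 37C, then got DMSO compounds by pin tool (217-fold dilution) for 16 h at 37C, 5% CO2. After the bla read, CellTiter-Glo was added and luminescence read at 30 min, room temperature.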

[4] = TOX21_p53_BLA_p4_viability: Viability Assessment in the Tox21 HCT-116 p53 Agonism Beta-lactamase Assay, Phase 4 (AID 2283597);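 also: hits lower the luminescence signal meaning cytotoxicity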
How it was run: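 We seeded HCT116 p53 reporter cells at 4000/well and waited 5 h. We then added compounds in DMSO at a 217-fold dilution and incubated for 16 h. Viability was read as CellTiter-Glo luminescence after 30 min at RT.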

[5] = molecular target: Cellular tumor antigen p53 (Homo sapiens) (UniProt P04637); assay: TOX21_p53_BLA_p5_ratio: Tox21 HCT-116 p53 Agonism Beta-lactamase Assay, Ratio, Phase 5 (AID 2283599)
How it was run: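 HCT-116 cells carrying a p53-inducible beta-lactamase reporter were seeded at 4000 cells/well and dosed after 5 h with compound in DMSO (217-fold dilution). After 16 h at 37C, CCF4-AM substrate was added for 2 h, and the 460/530 nm emission ratio was scored as gain-of-signal versus DMSO.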

[6] = TOX21_p53_BLA_p5_viability: Viability Assessment in the Tox21 HCT-116 p53 Agonism Beta-lactamase Assay, Phase 5 (AID 2283600)
How it was run: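 Compounds, pinned from DMSO at 217-fold dilution, were left on the cells for 16 h. The viability endpoint was ATP content measured by CellTiter-Glo luminescence, where falling signal reflects cytotoxicity.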

[7] = molecular target: Cellular tumor antigen p53 (Homo sapiens) (UniProt P04637); assay: TOX21_p53_BLA_p3_ratio: Tox21 HCT-116 p53 Agonism Beta-lactamase Assay, Ratio, Phase 3 (AID 2283596)
How it was run: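 HCT116 p53-bla cells (4000/well) given compound in DMSO (217-fold dilution) after 5 h, incubated 16 h at 37C. CCF4-AM substrate 2 h at room temperature; 460/530 nm emission ratio, gain fitted against DMSO.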

[8] = molecular target: Cellular tumor antigen p53 (Homo sapiens) (UniProt P04637); assay: TOX21_p53_BLA_p4_ratio: Tox21 HCT-116 p53 Agonism Beta-lactamase Assay, Ratio, Phase 4 (AID 2283601)
How it was run: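 HCT116 cells carrying an inducible beta-lactamase reporter were plated at 4000 cells/well, rested 5 h, then exposed to compounds in DMSO (217-fold dilution) for 16 h at 37C. CCF4-AM substrate was loaded 2 h at room temperature; 460/530 nm emission ratio scored gain-of-signal versus DMSO.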

[9] = CCTE_Harrill_HTTr_Viability_MCF7: CCTE's 6-hour Cell Viability Assessment for the High-Throughput Transcriptomics (HTTr) Platform, in MCF-7 cells cultured in DMEM + 10% fetal bovine serum, Harrill Lab (AID 2284010; active = hit-call score of the fitted dose curve at least 0.9, where 1 is the maximum; inactive = score below 0.9)
How it was run: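 MCF-7 cells in DMEM + 10% FBS, 384-well, exposed 6 h to an eight-point dilution series. Membrane integrity scored by high-content imaging of propidium iodide exclusion; bidirectional fit versus DMSO.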

[10] = CCTE_Harrill_HTTr_Apoptosis_MCF7: CCTE's 6-hour Apoptosis Assessment for the High-Throughput Transcriptomics (HTTr) Platform, in MCF-7 cells cultured in DMEM + 10% fetal bovine serum, Harrill Lab (AID 2284011; active = hit-call score of the fitted dose curve at least 0.9, where 1 is the maximum; inactive = score below 0.9)
How it was run: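 Read-out: CellEvent Caspase 3/7 Green signal by high content imaging, gain-of-signal indicating apoptosis. MCF-7 cells, DMEM + 10% FBS, eight-point dilution series, 6 h exposure. Curves fitted bidirectionally relative to DMSO negative control.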

[11] = CCTE_Harrill_HTTr_CellCount_MCF7: CCTE's Cell Proliferation Assessment for the High-Throughput Transcriptomics (HTTr) Platform, Harrill Lab (AID 2284012);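 also: cells exposed to compound for six hours; intended direction is loss of nuclei count meaning fewer cells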
How it was run: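 MCF7 cells exposed 6 hours to an eight-point dilution series; Hoechst-stained nuclei counted by high-content imaging. Bidirectional curve fitting against DMSO baseline.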

Measured: AC50

Chain of Cellular tumor antigen p53 (Homo sapiens) (P04637 whole entry, looked up): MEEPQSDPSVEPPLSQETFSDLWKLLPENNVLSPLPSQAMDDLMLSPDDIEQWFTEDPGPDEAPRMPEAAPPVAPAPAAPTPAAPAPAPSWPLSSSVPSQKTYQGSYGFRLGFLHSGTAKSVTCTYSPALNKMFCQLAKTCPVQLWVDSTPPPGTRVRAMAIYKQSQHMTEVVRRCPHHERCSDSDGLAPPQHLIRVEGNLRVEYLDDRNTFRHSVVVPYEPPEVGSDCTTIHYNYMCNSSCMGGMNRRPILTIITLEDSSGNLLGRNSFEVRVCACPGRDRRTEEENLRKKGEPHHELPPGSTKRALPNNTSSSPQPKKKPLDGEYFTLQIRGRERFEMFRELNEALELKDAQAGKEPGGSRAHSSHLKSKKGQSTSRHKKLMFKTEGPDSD

O=Cc1ccc([N+](=O)[O-])cc1
inactive: [1] | [2] | [3] | [4] | [5]

NC(=S)NS(=O)(=O)c1ccc(N)cc1
inactive: [1] | [2] | [3] | [4] | [5] | [6]

CCCC(CCC)C(N)=O
inactive: [1] | [2] | [3] | [7] | [8]

CCOC(=O)[C@H](CCc1ccccc1)N[C@@H](C)C(=O)N1CCC[C@H]1C(=O)O
inactive: [1] | [2] | [3] | [4] | [5] | [6]

O=C1CCC(=O)O1
inactive: [1] | [2] | [3] | [4] | [5]

O=C(O)C=CC(=O)Nc1ccc(S(=O)(=O)Nc2nccs2)cc1
inactive: [1] | [2] | [3] | [4]

CCOc1ccc(N=C(C)Nc2ccc(OCC)cc2)cc1
inactive: [1] | [2] | [3] | [4] | [5] | [6]

CC1(C)S[C@@H]2[C@H](NC(=O)C(C(=O)O)c3ccsc3)C(=O)N2[C@H]1C(=O)O (stereo partly specified)
inactive: [1] | [2] | [3] | [4] | [5] | [6]

C=C(C)C(=O)OCCN(CC)CC
inactive: [1] | [2] | [3] | [4] | [5]

CCCCCCCCCCCCCCCBr
inactive: [1] | [2] | [3] | [4]

O=C(NC1CCN(CCc2c[nH]c3ccccc23)CC1)c1ccccc1
inactive: [1] | [2] | [3] | [7] | [8]

C1CCN(CN2CCCCC2)CC1
inactive: [1] | [2] | [3] | [7] | [8]

OCCN1CCN(CC/C=C2/c3ccccc3Sc3ccc(Cl)cc32)CC1
inactive: [1] | [2] | [3] | [4]

O=C1OC(=O)c2cc([N+](=O)[O-])ccc21
inactive: [1] | [2] | [3] | [4] | [5]

Nc1cc(S(=O)(=O)O)ccc1S(=O)(=O)O
inactive: [1] | [2] | [3] | [4]

NCCCC[C@H](NC(=O)[C@@H]1CCCN1C(=O)[C@@H]1CSSC[C@H](N)C(=O)N[C@@H](Cc2ccccc2)C(=O)N[C@@H](Cc2ccccc2)C(=O)N[C@@H](CCC(N)=O)C(=O)N[C@@H](CC(N)=O)C(=O)N1)C(=O)NCC(N)=O
inactive: [1] | [2] | [3] | [4] | [5] | [6]

CC(C)(COP(=O)(O)OP(=O)(O)OC[C@H]1O[C@@H](n2cnc3c(N)ncnc32)[C@H](O)[C@@H]1OP(=O)(O)O)C(O)C(=O)NCCC(=O)NCCS (stereo partly specified)
inactive: [1] | [2] | [3] | [4] | [5] | [6]

CCCCCSCCCCC
inactive: [1] | [2] | [3] | [4] | [5] | [6]

C=CCOc1c(Br)cc(C(C)(C)c2cc(Br)c(OCC=C)c(Br)c2)cc1Br
inactive: [1] | [2] | [3] | [4] | [5] | [6]

O=C1C2CC3CC1CC(O)(C3)C2
inactive: [1] | [2] | [3] | [7] | [8]

CC[N+]1(CC)CCC(=C(c2ccccc2)c2ccccc2)C1C (stereo unspecified)
inactive: [1] | [2] | [3] | [4] | [5] | [6]

CCCCCC=CCC=CCCCCCCCC(=O)OCC
inactive: [1] | [2] | [3] | [4]

CC1(C)C(=O)C(C)(C)C1=O
inactive: [1] | [2] | [3] | [4] | [5] | [6]

CC1=C(O)C(=O)OC1C (stereo unspecified)
inactive: [1] | [2] | [3] | [4] | [5] | [6]

COC(=O)[C@H]1[C@H]2C[C@@H]3c4[nH]c5ccccc5c4CCN3C[C@H]2C[C@@H](OC(=O)c2cc(OC)c(OC)c(OC)c2)[C@@H]1OC
inactive: [1] | [2] | [3] | [4] | [5] | [6]
active: [4] 6.8 µM

O=C(OCCO)c1ccccc1O
inactive: [1] | [2] | [3] | [4]

CC(C(O)c1ccccc1)N(C)CCOC(c1ccccc1)c1ccccc1 (stereo unspecified)
inactive: [1] | [2] | [3] | [6]
active: [4] 42.2 µM

COc1cccc2c1C(=O)c1c(O)c3c(c(O)c1C2=O)C[C@@](O)(C(=O)CO)C[C@@H]3O[C@H]1C[C@H](N)[C@H](O[C@@H]2CCCCO2)[C@H](C)O1
active: [1] 7.4 µM | [2] 6.79 µM | [3] 7.5 µM | [4] 7.64 µM | [5] 7.29 µM | [8] 7.58 µM
inactive: [6]

O=C(c1ccccc1)c1ccc2n1CCC2C(=O)O (stereo unspecified)
active: [8] 43.6 µM
inactive: [1] | [2] | [3] | [4] | [5]

C=C(C)C(=O)OCCCCCCCCCCCCC
inactive: [1] | [2] | [3] | [4] | [6] | [8]

CC1Cc2ccccc2N1NC(=O)c1ccc(Cl)c(S(N)(=O)=O)c1 (stereo unspecified)
not listed: [7]
inactive: all other assays above

Source: PubChem BioAssay (EPA / NIEHS)
